This note sets out measurements from PubChem BioAssay AID651650 (Sanford-Burnham Center for Chemical Genomics, 2012).

In the assay the target is Neuropilin-1 (Homo sapiens) (UniProt O14786). Briefly: blockers of CendR peptide binding to NRP-1 – biochemical, FP and AlphaScreen panel, dose response (AID 651650). The following applies: NRP-1 b1b2 / RPARPAR peptide binding, FP or AlphaScreen; run 1, at 100 µM (top of the series). In general terms: Bead proximity is the source of the signal in Alpha formats.
Neuropilin-1 (Homo sapiens), sequence (O14786 whole entry, looked up): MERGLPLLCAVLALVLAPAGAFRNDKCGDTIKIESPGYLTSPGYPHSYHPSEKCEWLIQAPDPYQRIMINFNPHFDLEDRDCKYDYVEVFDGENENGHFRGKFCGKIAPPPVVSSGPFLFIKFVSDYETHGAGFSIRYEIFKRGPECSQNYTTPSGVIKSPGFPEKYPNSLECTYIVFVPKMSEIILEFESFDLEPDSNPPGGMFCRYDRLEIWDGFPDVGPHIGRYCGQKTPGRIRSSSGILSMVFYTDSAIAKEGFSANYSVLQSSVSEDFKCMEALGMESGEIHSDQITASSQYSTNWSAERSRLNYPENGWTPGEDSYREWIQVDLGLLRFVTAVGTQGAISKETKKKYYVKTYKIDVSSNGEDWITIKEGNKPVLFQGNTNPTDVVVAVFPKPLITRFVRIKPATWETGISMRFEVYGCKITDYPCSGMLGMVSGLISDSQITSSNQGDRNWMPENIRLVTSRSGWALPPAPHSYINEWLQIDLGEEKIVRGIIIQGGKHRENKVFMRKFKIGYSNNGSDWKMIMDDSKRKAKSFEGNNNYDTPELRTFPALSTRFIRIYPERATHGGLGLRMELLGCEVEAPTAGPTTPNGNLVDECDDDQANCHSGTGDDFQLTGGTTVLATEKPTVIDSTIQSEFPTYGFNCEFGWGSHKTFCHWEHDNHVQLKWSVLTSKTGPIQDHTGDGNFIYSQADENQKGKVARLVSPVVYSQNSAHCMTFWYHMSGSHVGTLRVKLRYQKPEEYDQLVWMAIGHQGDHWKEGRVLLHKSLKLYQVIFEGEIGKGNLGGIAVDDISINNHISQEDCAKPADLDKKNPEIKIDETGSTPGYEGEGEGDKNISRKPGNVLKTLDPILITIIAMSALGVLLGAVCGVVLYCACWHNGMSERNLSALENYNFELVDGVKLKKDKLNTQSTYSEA
For the compound `COC(=O)C1=C(C)NC(C)=C(C(=O)OC)C1C(=O)OC(C)C(=O)c1ccccc1` (centres undefined), the inhibition (as a rule, the relative decrease from the control value, in per cent) is 12.9%. Take `CSc1ncccc1C(=O)OCC(=O)NC1CCCCC1`: the inhibition is 56.7%. Next, `COc1ccc(CCNC(=O)c2ccc(Cl)c(S(=O)(=O)N(C)c3ccccc3)c2)cc1`: -7.22%.

In the case of `COc1cc(C(=O)Nc2cc3c(cc2N2CCCCC2)n(C)c(=O)n3C)cc(OC)c1OC`, the inhibition turned out to be 57.1%. Next, `Cc1cccc(C)c1Nc1nnc(SCC(=O)Nc2cc(S(=O)(=O)N3CCCCC3)ccc2Cl)s1`: -15.9%; `CC(=NN(Cc1ccccc1)c1ccccc1)c1ccccc1`: 87.9%; `Cc1cnccc1CNC(=O)CC1C(=O)NCCN1CC(C)(C)C` (centres undefined): 57.6%. As for `Cc1cc(=O)n2nc(N3CCCC(C(=O)N4CCOCC4)C3)sc2n1` (centres undefined), the inhibition was found to be 17%. Next, `COc1cc(C(=O)OCCCOC(=O)c2cc(OC)c(OC)c(OC)c2)cc(OC)c1OC`: 13.4%; `CCOC(=O)C[C@H]1c2cc(C(F)(F)F)ccc2S(=O)(=O)N1Cc1ccccc1`: 59.5%. Regarding `CCOc1ccccc1N1CCN(C(=O)c2ccncc2)CC1`, the inhibition is -22.8%. Take `O=C(CSc1nc2ccccc2n1Cc1ccccc1Cl)N/N=C/c1ccccc1C(=O)O`: the inhibition stood at 84.6%. The result for `Fc1cc(Cl)ccc1Nc1nc(NCc2ccccc2)nc2ccsc12` reads 23%; that for `O=c1oc(Nc2ccccc2F)nc2ccccc12`, 25.1%. Next, `CC(C)C1=C2CCCCC2NC(=O)N1` (centres undefined): 32.2%.

`COc1cc2oc(=O)ccc2cc1[C@@H](O)[C@@H]1OC(C)(C)OC1(C)C`: the inhibition was 10.7%. For `COc1ccccc1COc1ccc2c(C)c(CC(=O)O)c(=O)oc2c1C`, the inhibition turned out to be 44.2%. Next, `O=C(c1ccc(-c2cccc(C(F)(F)F)c2)o1)N1CCCC(C(F)(F)F)C1` (centres undefined): 3.1%. The result for `COc1ccc(C(O)c2nc(-c3ccc4ccccc4c3)cs2)cc1` (centres undefined) reads 26.1%; that for `Cc1ccc(N(C(=O)c2ccc(CN3CCOCC3)o2)C(C(=O)NCCC(C)C)c2cccs2)c(C)c1` (centres undefined), 16%; that for `Cn1c(=O)c2c(ncn2CC(COCc2ccccc2)OCc2ccccc2)n(C)c1=O` (centres undefined), 54.8%. Next, `O=C(NCCN1CCOCC1)c1cc(-c2ccc(F)cc2)on1`: 17.9%. As to `CC(C)(C)OC(=O)N1CCC(NC(=O)c2nc[nH]c2C(=O)N2CCc3ccccc3C2)CC1`, the inhibition is 25.2%. `COc1cccc(OCCNC(=O)Nc2cc(F)c(F)cc2Cl)c1`: the inhibition stood at 54.1%. The result for `NC(N)=NCCC[C@H](NC(=O)OCc1ccccc1)C(=O)O` reads 17.2%. The result for `O=C(CSc1nc2ccccc2c(=O)n1-c1ccc(F)cc1F)Nc1ccc2c(c1)CCC2` reads 21.2%; that for `CCOC(=O)Cc1cnc(NC(=O)NC(C(=O)OCC)(c2ccccc2)C(F)(F)F)s1` (centres undefined), 99.2%; that for `Cc1cnc(C(=O)OCC(=O)Nc2sc3c(c2C#N)CCC3)cn1`, 44.2%.

On to `Cc1cc(S(=O)(=O)NC2CCCCC2)ccc1OCC(=O)N1CCOCC1`, for which the inhibition was 97.6%.

As to `CC(Nc1ccc2ccccc2c1)C(=O)N/N=C/c1ccncc1` (centres undefined), the inhibition turned out to be 45.8%. Regarding `COC(=O)Cc1ccc(NC(=S)NCCCO)cc1`, the inhibition was determined as 49.7%. As to `COc1ccc(C(=O)N2CCC(C)(C(=O)NS(=O)(=O)C3CC3)C2)cc1F` (centres undefined), the inhibition came out at 12.1%. Consider `O=C(NNC(=O)C1CCN(c2ncccn2)CC1)c1ccc(F)cc1`, for which the inhibition came out at 26.5%. The result for `COc1ccc2c(c1)N(C)/C(=C1/SC(=NCc3ccccc3)N(c3ccccc3)C1=O)S2` reads 36.5%; that for `O=C(COC(=O)c1ccccn1)c1ccc([N+](=O)[O-])cc1`, 66.4%. Consider `Cc1ccccc1Nc1nc(N)nc(COC(=O)CC2CC3CCC2C3)n1` (centres undefined), for which the inhibition was determined as 3.37%. Consider `C=C1CCN([C@@H](CC(C)C)C(=O)NCc2ccccc2)S(=O)(=O)c2ccccc21`, for which the inhibition is 12.9%.

In the case of `O=C(Cn1cccc1C(=O)c1ccccc1)NCCC1=CCCCC1`, the inhibition stood at 94.3%. Next, `Cc1ccccc1/C=C/c1nc2ccccc2c(=O)n1CCc1ccccc1`: 34.1%.
